Hit rate of the full screen: of about 220,000 compounds, about 8,200 (3.7%) were called active. Shown is part of a subset that was picked to be rich in actives. Unmarked numbers belong to inactive results.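 Rule for the calls: active = compounds that reduced the stress-induced luciferase reporter signal by more than about 70% of percent inhibition (limit read from the data); inactive = the rest.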

A short description of this test: blockers of ER-stress CHOP reporter expression – cell-based, unfolded protein response, luciferase reporter, primary screen (AID 2732).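 Note: 0% = tunicamycin plus vehicle and 100% = wells without tunicamycin.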 To be noted: CHO-K1 CHOP-promoter luciferase, tunicamycin-induced, 15-18 h; at 10 µM; active compounds read high. A general note: Reporter assays use an easily measured gene product as a stand-in for the process of interest.
As to `CCCCCCCCCCCCC(NC(C)=O)(C(=O)OCC)C(=O)OCC`, the inhibition (as a rule, the drop in the measured response relative to a control, in per cent) was 28.6%.

For the compound `CS(=O)(=O)c1ccc(Cl)c(NC(=O)Nc2ccccc2)c1`, the inhibition was 2.73%.

Take `COCCn1c(=NC(=O)c2ccccc2[N+](=O)[O-])sc2cc(S(C)(=O)=O)ccc21`: the inhibition was -7.33%.

As for `C=CCOc1nc2c(c(=O)n(C)c(=O)n2C)n1Cc1ccc(Cl)cc1Cl`, the inhibition was 93.2% (active).

In the case of `O=C(Nc1ccc(-c2csc(Nc3cccc(C(F)(F)F)c3)n2)cc1)c1cccc(C(F)(F)F)c1`, the inhibition is 21.4%.

On to `O=C(Nc1ccccc1C(F)(F)F)c1cc(-c2ccc(O)cc2)on1`, for which the inhibition was 105% (active).

With `COc1ccc(-n2c(=S)[nH]c3sc4c(c3c2=O)CCc2ccccc2-4)cc1`, the inhibition is -20.5%.

As to `Cc1ccc2nc(-c3ccccc3)cc(C(=O)O)c2c1`, the inhibition was -1.51%.

Take `CCC(C)Sc1nc(C)nc2c1c(=O)n(C)c(=O)n2C` (stereo unspecified): the inhibition was 82.4% (active).

As to `O=C(Nc1nnc(SCc2c(Cl)cccc2Cl)s1)c1cccc([N+](=O)[O-])c1`, the inhibition was 30.6%.

Regarding `Cc1nn(-c2ccccc2)c(=O)c2noc(C)c12`, the inhibition is 1.49%.

On to `COc1ccc(/C(C)=N/N2CCOCC2)c(O)c1`, for which the inhibition was 4.65%.

Regarding `OC(c1nnc(-c2ccccc2)o1)c1cccs1` (stereo unspecified), the inhibition is -26.1%.

As for `COc1cc(/C=N/O)ccc1OCc1ccc([N+](=O)[O-])cc1`, the inhibition was 2.17%.

As for `Clc1cccc(-c2nc(NCC3CCCO3)c3ccccc3n2)c1` (stereo unspecified), the inhibition is 14.2%.

With `COCCn1c(C)cc(C2=NNC(=Nc3ccc(F)cc3)SC2)c1C`, the inhibition was -7.2%.

With `O=C(O)C(NS(=O)(=O)c1cccc2nsnc12)c1ccccc1` (stereo unspecified), the inhibition is 16%.

Take `Cc1ccc(-c2csc(-c3c[nH]c4ccccc34)n2)cc1`: the inhibition is 98.1% (active).

Consider `CC1(C)Oc2ccc3ccc(=O)oc3c2/C(=C/NCCO)C1=O`, for which the inhibition was 7.95%.

As for `CS(=O)(=O)c1ccc2nc(NC(=O)c3ccc(N4CCCC4=O)cc3)sc2c1`, the inhibition is -17%.

Consider `Cn1c(=N)n(CC(O)c2ccccc2)c2ccccc21` (stereo unspecified), for which the inhibition was 14.2%.

For the compound `Clc1ccccc1CSc1nnc(-c2ccco2)c(-c2ccco2)n1`, the inhibition is 71.2% (active).

For the compound `Cn1nnc(NC(=S)NC(=O)c2ccccc2)n1`, the inhibition was 17.2%.

As to `O=C(CC(=O)Nc1ccc(Cl)c(Cl)c1)N/N=C/c1ccc(O)cc1`, the inhibition was 23.4%.

Consider `Cc1cccc(OCc2nnc(SCn3nnc4ccccc4c3=O)o2)c1`, for which the inhibition was 55.9%.

On to `COc1ccccc1C(c1nnnn1C(C)(C)C)N1CCN(Cc2ccccc2)CC1` (stereo unspecified), for which the inhibition was -9.46%.

The values above are taken from PubChem BioAssay AID2732 (Emory University Molecular Libraries Screening Center, 2010).
